Reference: ChEMBL document CHEMBL1961873, “Compounds: GSK PKIS; Assays: Nanosyn kinase panel” (2012)

These molecules were tested on Platelet-derived growth factor receptor alpha (Homo sapiens), P16234 [T674I]. Conditions: at 1 µM.
Chain of Platelet-derived growth factor receptor alpha (Homo sapiens), P16234 [T674I] (P16234 whole entry T674I): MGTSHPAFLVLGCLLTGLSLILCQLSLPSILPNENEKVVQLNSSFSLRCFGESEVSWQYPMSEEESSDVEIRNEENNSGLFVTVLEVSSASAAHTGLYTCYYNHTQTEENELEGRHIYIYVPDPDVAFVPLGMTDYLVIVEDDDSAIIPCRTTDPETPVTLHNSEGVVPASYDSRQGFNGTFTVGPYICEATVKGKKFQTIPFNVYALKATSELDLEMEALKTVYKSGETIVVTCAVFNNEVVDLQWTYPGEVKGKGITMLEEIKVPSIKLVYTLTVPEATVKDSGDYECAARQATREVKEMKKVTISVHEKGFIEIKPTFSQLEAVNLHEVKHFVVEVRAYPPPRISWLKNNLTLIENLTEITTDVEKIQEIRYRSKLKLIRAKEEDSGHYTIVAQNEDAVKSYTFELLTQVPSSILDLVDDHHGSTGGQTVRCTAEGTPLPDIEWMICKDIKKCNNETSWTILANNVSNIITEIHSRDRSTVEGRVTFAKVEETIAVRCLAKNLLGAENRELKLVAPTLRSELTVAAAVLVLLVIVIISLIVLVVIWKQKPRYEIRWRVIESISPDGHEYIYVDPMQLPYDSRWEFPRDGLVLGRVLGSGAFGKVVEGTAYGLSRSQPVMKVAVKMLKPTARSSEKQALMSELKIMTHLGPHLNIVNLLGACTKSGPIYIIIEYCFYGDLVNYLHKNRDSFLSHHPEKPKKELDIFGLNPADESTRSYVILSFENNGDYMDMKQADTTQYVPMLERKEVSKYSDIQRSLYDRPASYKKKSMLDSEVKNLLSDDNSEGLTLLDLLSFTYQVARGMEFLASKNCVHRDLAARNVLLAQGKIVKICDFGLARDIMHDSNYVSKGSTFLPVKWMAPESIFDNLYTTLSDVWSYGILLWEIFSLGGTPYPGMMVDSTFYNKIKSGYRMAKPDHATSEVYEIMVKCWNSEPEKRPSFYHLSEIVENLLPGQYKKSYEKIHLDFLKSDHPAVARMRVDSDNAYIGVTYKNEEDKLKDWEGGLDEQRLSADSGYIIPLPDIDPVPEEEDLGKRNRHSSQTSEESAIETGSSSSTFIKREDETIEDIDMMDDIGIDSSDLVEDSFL
Work on `Nc1ccc(C#Cc2cncnc2Nc2ccc(OCc3cccc(F)c3)c(Cl)c2)cc1` yielded an inhibition of 5.56%. In the case of `O=S(=O)(CCOCc1ccc(-c2ccc3ncnc(Nc4ccc(OCc5cccc(F)c5)c(Cl)c4)c3c2)o1)c1ccccc1`, the inhibition is reported as 8.5%. `CS(=O)(=O)Nc1cccc(-c2ccc3c(NC(=O)C4CC4)n[nH]c3c2)c1` gave an inhibition of -1.66%. `CCCN1CCCC(c2ccc(Nc3nc(Nc4cc(F)ccc4C(N)=O)c4cc[nH]c4n3)c(OC)c2)C1` (stereo not drawn) showed an inhibition of 8.24%. `OCc1ccc(-c2nc(-c3ccccn3)c(-c3ccc4c(c3)OCO4)[nH]2)cc1` showed an inhibition of 6.47%. `COc1ccc(-c2nn3ncccc3c2-c2ccnc(Nc3cccc(C(F)(F)F)c3)n2)cc1` showed an inhibition of 5.13%. `CCn1c(-c2nonc2N)nc2c(C#CC(C)(C)O)nc(OCCNC)cc21` showed an inhibition of 14.2%. `Cc1cc(Cl)cc2c1NC(=O)C2=NNc1ccc(S(N)(=O)=O)cc1` was tested, and the inhibition was 9.82%. With `O=C(Nc1ccc(Oc2ccc3[nH]c(NC(=O)c4ccco4)nc3c2)cc1)Nc1cc(C(F)(F)F)ccc1F` the inhibition was 95.8%. With `COc1cc(Nc2nccc(-c3cnn4ncccc34)n2)cc(OC)c1` the inhibition was 91.9%. Work on `CS(=O)(=O)CCNCc1nc(-c2ccc3ncnc(Nc4ccc(OCc5cccc(C(F)(F)F)c5)cc4)c3c2)cs1` yielded an inhibition of 15.7%. Work on `CN(C)CCCn1c(-c2nonc2N)nc2cnccc21` yielded an inhibition of 7.54%. `Cc1ccc(Nc2ccnc(Nc3cccc(C(N)=O)c3)n2)cc1O` was tested, and the inhibition was 26.3%. Molecule `Oc1cccc(-c2nc(-c3ccccc3)[nH]c2-c2ccncc2)c1` has an inhibition of 5.18%. With `c1ccc(Cc2nc3ccc(Nc4ncnc5ccccc45)cc3[nH]2)cc1` the inhibition was 5.74%. Work on `COC(=O)c1ccc2c(c1)C(=Cc1cc(Br)c(O)c(Br)c1)C(=O)N2` yielded an inhibition of 3.91%.

These molecules were tested on Platelet-derived growth factor receptor alpha (Homo sapiens), P16234 [V561D]. Conditions: at 0.1 µM.
Chain of Platelet-derived growth factor receptor alpha (Homo sapiens), P16234 [V561D] (P16234 whole entry V561D): as the sequence (P16234 whole entry T674I) above, with V561D, I674T counted along it
`COc1cccc(-n2nc(C)c3c(N/N=C(\C)c4ccncc4)ncnc32)c1` gave an inhibition of 0.1%. `N#Cc1c(NC(=O)c2ccccc2F)sc2c1CCCC2` was tested, and the inhibition was 2.72%. In the case of `COc1cc2ncnc(Nc3ccc4c(cnn4Cc4ccccc4)c3)c2cc1OC`, the inhibition is reported as 6.36%. For `Cc1cc(O)cc(C)c1/C=C/c1cncc(C(=O)N(C)C)c1`, the inhibition was 1.47%. `NS(=O)(=O)c1ccc(NC=C2C(=O)Nc3ccc4ncsc4c32)cc1` gave an inhibition of 68%. For `NS(=O)(=O)c1ccc(-c2cc3ccncc3cc2OCc2ccccc2)cc1`, the inhibition was 3.67%. For `Cc1ccc2c(-c3ccnc(Nc4ccc5c(c4)OCCO5)n3)c(-c3ccc(C(F)(F)F)cc3)nn2n1`, the inhibition was 1.97%. For `Cc1cc(-c2ccccn2)cc(C)c1/C=C/c1cncc(-c2nn[nH]n2)c1`, the inhibition was 3.13%. Molecule `COc1cc(/C=N/Nc2ncnc3c2cnn3C(C)C)ccc1O` has an inhibition of 12.3%. For `COC(=O)c1cncc(/C=C/c2c(C)cc(O)cc2C)c1`, the inhibition was 27%. `COc1ccc2ncnc(Nc3ccc(OCc4ccccc4)cc3)c2c1` gave an inhibition of 1.76%. Work on `Cc1ccc(O)cc1Nc1ccnc2ccc(S(C)(=O)=O)cc12` yielded an inhibition of 84.7%. With `CC(C)c1ccc(Nc2nccc(-c3cnn4ncccc34)n2)cc1` the inhibition was 18.9%. In the case of `COc1cc2ncn(-c3cc(OCc4ccccc4S(C)(=O)=O)c(C#N)s3)c2cc1OC`, the inhibition is reported as 47.3%. Work on `Nc1nccc(C#Cc2cncnc2Nc2ccc(OCc3cccc(F)c3)c(Cl)c2)n1` yielded an inhibition of 4.25%. `[O-][S+]1CCN(Cc2ccc(-c3ccc4ncnc(Nc5ccc(OCc6ccccc6)c(Cl)c5)c4c3)o2)CC1` gave an inhibition of 3.07%. Molecule `CCS(=O)(=O)c1ccc(OC)c(Nc2nccc(N(C)c3ccc4c(C)n[nH]c4c3)n2)c1` has an inhibition of 20.5%. Molecule `Nc1ccc(C#Cc2cncnc2Nc2ccc(OCc3cccc(F)c3)c(Cl)c2)cc1` has an inhibition of 1.6%. In the case of `O=S(=O)(CCOCc1ccc(-c2ccc3ncnc(Nc4ccc(OCc5cccc(F)c5)c(Cl)c4)c3c2)o1)c1ccccc1`, the inhibition is reported as 3.15%. In the case of `CS(=O)(=O)Nc1cccc(-c2ccc3c(NC(=O)C4CC4)n[nH]c3c2)c1`, the inhibition is reported as 1.13%. `CCCN1CCCC(c2ccc(Nc3nc(Nc4cc(F)ccc4C(N)=O)c4cc[nH]c4n3)c(OC)c2)C1` (stereo not drawn) showed an inhibition of 6.86%. `OCc1ccc(-c2nc(-c3ccccn3)c(-c3ccc4c(c3)OCO4)[nH]2)cc1` was tested, and the inhibition was 3.57%. Work on `COc1ccc(-c2nn3ncccc3c2-c2ccnc(Nc3cccc(C(F)(F)F)c3)n2)cc1` yielded an inhibition of 1.12%. `CCn1c(-c2nonc2N)nc2c(C#CC(C)(C)O)nc(OCCNC)cc21` gave an inhibition of 3.69%. For `Cc1cc(Cl)cc2c1NC(=O)C2=NNc1ccc(S(N)(=O)=O)cc1`, the inhibition was 9.46%. `O=C(Nc1ccc(Oc2ccc3[nH]c(NC(=O)c4ccco4)nc3c2)cc1)Nc1cc(C(F)(F)F)ccc1F` was tested, and the inhibition was 73.2%. For `COc1cc(Nc2nccc(-c3cnn4ncccc34)n2)cc(OC)c1`, the inhibition was 37.5%.
